# Experimental data published in PMC7862700, “An all-to-all approach to the identification of sequence-specific readers for epigenetic DNA modifications on cytosine”.
# Key:
# Experiment in all cases: DAPPL (digital affinity profiling via proximity ligation, sequencing); 10 mM Tris-HCl pH 7.5, 50 mM NaCl, 1 mM DTT, 4% glycerol, room temperature, 30 min; GST-TFs on glutathione beads, 16-mer random dsDNA library, 0.1% formaldehyde crosslink after washing; high values mean tight binding
# Settings in all cases: protein: recombinant; tags: N-terminal GST; dsDNA, one strand shown
# ERF = biological target: T1, ERF (Homo sapiens, UniProt P50548 1-548)
# T1 sequence: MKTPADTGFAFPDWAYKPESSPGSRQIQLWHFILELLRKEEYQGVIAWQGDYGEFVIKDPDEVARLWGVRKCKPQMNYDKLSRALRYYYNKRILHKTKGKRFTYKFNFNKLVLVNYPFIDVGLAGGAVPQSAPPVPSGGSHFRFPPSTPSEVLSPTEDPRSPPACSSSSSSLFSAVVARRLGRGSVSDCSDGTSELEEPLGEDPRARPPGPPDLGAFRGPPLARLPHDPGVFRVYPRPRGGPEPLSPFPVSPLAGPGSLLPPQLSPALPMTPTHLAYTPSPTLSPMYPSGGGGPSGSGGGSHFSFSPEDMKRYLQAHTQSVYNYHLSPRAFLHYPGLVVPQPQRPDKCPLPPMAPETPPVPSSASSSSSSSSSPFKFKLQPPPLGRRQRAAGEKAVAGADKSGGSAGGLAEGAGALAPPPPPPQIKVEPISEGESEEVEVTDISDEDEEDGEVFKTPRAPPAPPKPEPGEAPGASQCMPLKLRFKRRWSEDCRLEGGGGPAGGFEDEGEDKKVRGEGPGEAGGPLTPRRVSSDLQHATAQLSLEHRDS
# Summary of the method: (§1)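 Yeast served to express human transcription factors as GST fusions, which were then captured on glutathione beads and labelled with DNA barcodes. Pooled with a tag-only sample, they were incubated with 200 nmole of a 16-mer random double-stranded DNA library for 30 min at room temperature in Tris/NaCl/DTT/glycerol buffer, washed, crosslinked with 0.1% formaldehyde, ligated by proximity, amplified by PCR and sequenced. Dividing each hexamer's read frequency for a factor by its frequency for the tag-only sample gives the binding signal.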
# ETV3L = biological target: T2, ETV3L (Homo sapiens, UniProt Q6ZN32 1-361)
# T2 sequence: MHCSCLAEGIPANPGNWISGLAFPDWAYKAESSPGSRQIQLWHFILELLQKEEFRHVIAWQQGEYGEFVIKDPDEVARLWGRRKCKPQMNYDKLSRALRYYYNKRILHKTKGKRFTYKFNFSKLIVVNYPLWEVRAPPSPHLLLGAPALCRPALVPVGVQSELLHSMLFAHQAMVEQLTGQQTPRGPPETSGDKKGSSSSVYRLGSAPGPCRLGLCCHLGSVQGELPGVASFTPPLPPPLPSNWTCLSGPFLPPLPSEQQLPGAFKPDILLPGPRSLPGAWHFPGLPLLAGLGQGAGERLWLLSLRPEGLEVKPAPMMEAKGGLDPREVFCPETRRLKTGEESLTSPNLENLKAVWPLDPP
# Summary of the method: as §1
# ETS2 = biological target: T3, ETS2 (Homo sapiens, UniProt P15036 1-469)
# T3 sequence: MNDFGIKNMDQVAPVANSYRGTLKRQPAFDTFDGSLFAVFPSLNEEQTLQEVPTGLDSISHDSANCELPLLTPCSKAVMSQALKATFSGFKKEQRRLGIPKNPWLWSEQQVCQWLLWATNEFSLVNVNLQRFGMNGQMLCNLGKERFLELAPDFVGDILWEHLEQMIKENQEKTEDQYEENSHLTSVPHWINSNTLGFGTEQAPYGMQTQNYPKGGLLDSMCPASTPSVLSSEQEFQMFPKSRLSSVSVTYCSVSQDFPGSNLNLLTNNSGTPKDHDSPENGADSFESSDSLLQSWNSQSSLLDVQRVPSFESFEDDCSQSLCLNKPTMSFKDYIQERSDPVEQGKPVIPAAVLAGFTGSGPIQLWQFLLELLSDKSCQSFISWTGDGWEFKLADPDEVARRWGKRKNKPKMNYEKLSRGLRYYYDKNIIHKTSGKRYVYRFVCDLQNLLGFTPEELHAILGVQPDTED
# Summary of the method: as §1
# SPDEF = biological target: T4, SPDEF (Homo sapiens, UniProt O95238 1-335)
# T4 sequence: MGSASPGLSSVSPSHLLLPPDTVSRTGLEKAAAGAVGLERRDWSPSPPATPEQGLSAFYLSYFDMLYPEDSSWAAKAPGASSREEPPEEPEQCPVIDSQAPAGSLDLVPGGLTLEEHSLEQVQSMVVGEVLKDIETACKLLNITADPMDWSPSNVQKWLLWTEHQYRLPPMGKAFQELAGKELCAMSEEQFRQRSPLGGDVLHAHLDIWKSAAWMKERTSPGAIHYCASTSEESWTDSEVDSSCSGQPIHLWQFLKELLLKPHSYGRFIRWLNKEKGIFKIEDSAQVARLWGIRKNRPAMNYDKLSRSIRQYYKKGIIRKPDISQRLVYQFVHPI
# Summary of the method: as §1
# ETV7 = biological target: T5, ETV7 (Homo sapiens, UniProt Q9Y603 1-341)
# T5 sequence: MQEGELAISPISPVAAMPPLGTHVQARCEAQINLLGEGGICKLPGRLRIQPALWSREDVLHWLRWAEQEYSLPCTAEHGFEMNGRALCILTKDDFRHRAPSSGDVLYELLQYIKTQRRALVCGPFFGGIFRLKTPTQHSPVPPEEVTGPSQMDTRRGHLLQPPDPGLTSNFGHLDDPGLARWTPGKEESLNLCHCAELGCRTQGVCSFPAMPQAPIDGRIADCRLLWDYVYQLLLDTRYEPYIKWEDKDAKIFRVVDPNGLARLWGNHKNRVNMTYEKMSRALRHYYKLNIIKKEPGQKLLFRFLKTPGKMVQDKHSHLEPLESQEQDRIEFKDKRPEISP
# Summary of the method: as §1
# ELF5 = biological target: T6, ELF5 (Homo sapiens, UniProt Q9UKW6-2 1-255)
# T6 sequence: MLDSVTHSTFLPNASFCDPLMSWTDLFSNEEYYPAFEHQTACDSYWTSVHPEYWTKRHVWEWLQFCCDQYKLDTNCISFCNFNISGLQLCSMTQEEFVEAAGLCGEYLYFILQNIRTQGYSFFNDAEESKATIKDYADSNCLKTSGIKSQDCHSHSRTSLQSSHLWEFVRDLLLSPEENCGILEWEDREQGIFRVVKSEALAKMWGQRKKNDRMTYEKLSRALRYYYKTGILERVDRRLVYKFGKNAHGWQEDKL
# Summary of the method: as §1
# ETV3 = biological target: T7, ETV3 (Homo sapiens, UniProt P41162-2 1-143)
# T7 sequence: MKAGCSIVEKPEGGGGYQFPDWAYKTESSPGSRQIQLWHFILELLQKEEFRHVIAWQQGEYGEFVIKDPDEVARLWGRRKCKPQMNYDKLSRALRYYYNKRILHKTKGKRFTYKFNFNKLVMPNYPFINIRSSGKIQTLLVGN
# Summary of the method: as §1
# ETV6 = ETV6 (Homo sapiens, UniProt P41212 1-452)
# Summary of the method: as §1
# Sequence of ETV6 (P41212 whole entry): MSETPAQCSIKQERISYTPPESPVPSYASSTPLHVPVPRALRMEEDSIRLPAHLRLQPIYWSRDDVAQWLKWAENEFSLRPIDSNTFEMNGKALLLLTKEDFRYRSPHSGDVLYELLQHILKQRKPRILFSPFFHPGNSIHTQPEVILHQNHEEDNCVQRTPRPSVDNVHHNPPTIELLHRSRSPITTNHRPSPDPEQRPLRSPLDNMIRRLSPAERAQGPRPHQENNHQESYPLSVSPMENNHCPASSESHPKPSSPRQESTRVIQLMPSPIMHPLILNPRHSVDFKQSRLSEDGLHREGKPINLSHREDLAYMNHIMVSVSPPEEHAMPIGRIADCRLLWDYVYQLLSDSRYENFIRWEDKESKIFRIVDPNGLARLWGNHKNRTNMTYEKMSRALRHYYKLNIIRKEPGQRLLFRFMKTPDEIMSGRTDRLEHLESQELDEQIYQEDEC
Sequence,binding signal (ERF),binding signal (ETV3L),binding signal (ETS2),binding signal (SPDEF),binding signal (ETV7),binding signal (ELF5),binding signal (ETV3),binding signal (ETV6)
AGCTTC,"1.75 fold enrichment (6-mer frequency, TF over GST control)","1.64 fold enrichment (6-mer frequency, TF over GST control)","1.77 fold enrichment (6-mer frequency, TF over GST control)","1.67 fold enrichment (6-mer frequency, TF over GST control)","1.65 fold enrichment (6-mer frequency, TF over GST control)","2.21 fold enrichment (6-mer frequency, TF over GST control)","1.77 fold enrichment (6-mer frequency, TF over GST control)","1.84 fold enrichment (6-mer frequency, TF over GST control)"
CGATTT,"1.09 fold enrichment (6-mer frequency, TF over GST control)","1.17 fold enrichment (6-mer frequency, TF over GST control)","1.26 fold enrichment (6-mer frequency, TF over GST control)","1.07 fold enrichment (6-mer frequency, TF over GST control)","1.13 fold enrichment (6-mer frequency, TF over GST control)","1.13 fold enrichment (6-mer frequency, TF over GST control)","1.18 fold enrichment (6-mer frequency, TF over GST control)","1.22 fold enrichment (6-mer frequency, TF over GST control)"
TCGACA,"1.35 fold enrichment (6-mer frequency, TF over GST control)","1.3 fold enrichment (6-mer frequency, TF over GST control)","1.31 fold enrichment (6-mer frequency, TF over GST control)","1.23 fold enrichment (6-mer frequency, TF over GST control)","1.39 fold enrichment (6-mer frequency, TF over GST control)","1.27 fold enrichment (6-mer frequency, TF over GST control)","1.4 fold enrichment (6-mer frequency, TF over GST control)","1.42 fold enrichment (6-mer frequency, TF over GST control)"
TACTTC,"3.18 fold enrichment (6-mer frequency, TF over GST control)","3.22 fold enrichment (6-mer frequency, TF over GST control)","3.64 fold enrichment (6-mer frequency, TF over GST control)","4.31 fold enrichment (6-mer frequency, TF over GST control)","3.62 fold enrichment (6-mer frequency, TF over GST control)","4.77 fold enrichment (6-mer frequency, TF over GST control)","3.67 fold enrichment (6-mer frequency, TF over GST control)","4.67 fold enrichment (6-mer frequency, TF over GST control)"
TTTACT,"1.3 fold enrichment (6-mer frequency, TF over GST control)","1.42 fold enrichment (6-mer frequency, TF over GST control)","1.44 fold enrichment (6-mer frequency, TF over GST control)","1.44 fold enrichment (6-mer frequency, TF over GST control)","1.57 fold enrichment (6-mer frequency, TF over GST control)","1.36 fold enrichment (6-mer frequency, TF over GST control)","1.53 fold enrichment (6-mer frequency, TF over GST control)","1.44 fold enrichment (6-mer frequency, TF over GST control)"
AATTAT,"1.15 fold enrichment (6-mer frequency, TF over GST control)","1.26 fold enrichment (6-mer frequency, TF over GST control)","1.27 fold enrichment (6-mer frequency, TF over GST control)","1.24 fold enrichment (6-mer frequency, TF over GST control)","1.23 fold enrichment (6-mer frequency, TF over GST control)","1.24 fold enrichment (6-mer frequency, TF over GST control)","1.28 fold enrichment (6-mer frequency, TF over GST control)","1.2 fold enrichment (6-mer frequency, TF over GST control)"
TATTTG,"1.34 fold enrichment (6-mer frequency, TF over GST control)","1.47 fold enrichment (6-mer frequency, TF over GST control)","1.41 fold enrichment (6-mer frequency, TF over GST control)","1.32 fold enrichment (6-mer frequency, TF over GST control)","1.52 fold enrichment (6-mer frequency, TF over GST control)","1.4 fold enrichment (6-mer frequency, TF over GST control)","1.47 fold enrichment (6-mer frequency, TF over GST control)","1.45 fold enrichment (6-mer frequency, TF over GST control)"
CACTTA,"1.22 fold enrichment (6-mer frequency, TF over GST control)","1.13 fold enrichment (6-mer frequency, TF over GST control)","1.22 fold enrichment (6-mer frequency, TF over GST control)","1.34 fold enrichment (6-mer frequency, TF over GST control)","1.21 fold enrichment (6-mer frequency, TF over GST control)","1.18 fold enrichment (6-mer frequency, TF over GST control)","1.24 fold enrichment (6-mer frequency, TF over GST control)","1.23 fold enrichment (6-mer frequency, TF over GST control)"
TTTTCT,"1.36 fold enrichment (6-mer frequency, TF over GST control)","1.35 fold enrichment (6-mer frequency, TF over GST control)","1.32 fold enrichment (6-mer frequency, TF over GST control)","1.28 fold enrichment (6-mer frequency, TF over GST control)","1.42 fold enrichment (6-mer frequency, TF over GST control)","1.26 fold enrichment (6-mer frequency, TF over GST control)","1.54 fold enrichment (6-mer frequency, TF over GST control)","1.32 fold enrichment (6-mer frequency, TF over GST control)"
TATGAA,"1.21 fold enrichment (6-mer frequency, TF over GST control)","1.21 fold enrichment (6-mer frequency, TF over GST control)","1.27 fold enrichment (6-mer frequency, TF over GST control)","1.16 fold enrichment (6-mer frequency, TF over GST control)","1.2 fold enrichment (6-mer frequency, TF over GST control)","1.07 fold enrichment (6-mer frequency, TF over GST control)","1.17 fold enrichment (6-mer frequency, TF over GST control)","1.13 fold enrichment (6-mer frequency, TF over GST control)"
CATATA,"1.04 fold enrichment (6-mer frequency, TF over GST control)","1.09 fold enrichment (6-mer frequency, TF over GST control)","1.08 fold enrichment (6-mer frequency, TF over GST control)","1.02 fold enrichment (6-mer frequency, TF over GST control)","1.1 fold enrichment (6-mer frequency, TF over GST control)","1.01 fold enrichment (6-mer frequency, TF over GST control)","1.09 fold enrichment (6-mer frequency, TF over GST control)","1.12 fold enrichment (6-mer frequency, TF over GST control)"
CTCTCG,"1.36 fold enrichment (6-mer frequency, TF over GST control)","1.42 fold enrichment (6-mer frequency, TF over GST control)","1.4 fold enrichment (6-mer frequency, TF over GST control)","1.16 fold enrichment (6-mer frequency, TF over GST control)","1.25 fold enrichment (6-mer frequency, TF over GST control)","1.34 fold enrichment (6-mer frequency, TF over GST control)","1.35 fold enrichment (6-mer frequency, TF over GST control)","1.31 fold enrichment (6-mer frequency, TF over GST control)"
GTTTAA,"1.21 fold enrichment (6-mer frequency, TF over GST control)","1.24 fold enrichment (6-mer frequency, TF over GST control)","1.15 fold enrichment (6-mer frequency, TF over GST control)","1.05 fold enrichment (6-mer frequency, TF over GST control)","1.21 fold enrichment (6-mer frequency, TF over GST control)","1.17 fold enrichment (6-mer frequency, TF over GST control)","1.13 fold enrichment (6-mer frequency, TF over GST control)","1.13 fold enrichment (6-mer frequency, TF over GST control)"
CCTTTC,"1.62 fold enrichment (6-mer frequency, TF over GST control)","1.54 fold enrichment (6-mer frequency, TF over GST control)","1.59 fold enrichment (6-mer frequency, TF over GST control)","1.5 fold enrichment (6-mer frequency, TF over GST control)","1.39 fold enrichment (6-mer frequency, TF over GST control)","1.75 fold enrichment (6-mer frequency, TF over GST control)","1.62 fold enrichment (6-mer frequency, TF over GST control)","1.62 fold enrichment (6-mer frequency, TF over GST control)"
TAGCAC,"1.33 fold enrichment (6-mer frequency, TF over GST control)","1.21 fold enrichment (6-mer frequency, TF over GST control)","1.15 fold enrichment (6-mer frequency, TF over GST control)","1.14 fold enrichment (6-mer frequency, TF over GST control)","1.08 fold enrichment (6-mer frequency, TF over GST control)","1.09 fold enrichment (6-mer frequency, TF over GST control)","1.1 fold enrichment (6-mer frequency, TF over GST control)","1.02 fold enrichment (6-mer frequency, TF over GST control)"
